This is an account of results in PubChem BioAssay (NCI).

This is part of a sample that, as a whole, favours compounds with a hit. Of some 83,000 tested, about 20% had one in any assay.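 Method: cells in 96-well plates; compound added at one concentration; 48 h incubation; percent growth measured; values under 10 scored active.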 Unmarked numbers belong to inactive results. Activity calls are given as the source filed them.

This test relates to MDA-MB-468 breast. As to the kind of experiment: NCI-60 one-dose screen, 48 h (100 = growth as untreated, 0 = no growth, -100 = all killed). Particulars: 10 µM unless noted.
In the case of `Nc1ncnc2c1ccn2-c1cccc(NC(=O)c2cccc(C(F)(F)F)c2)c1`, the growth is 31.3%. Take `CCCCCCCCCCCCC1CCCC(C)C1` (stereo not given): the growth is 111%. The value for `COc1ccc(Cl)cc1-n1nnc(-c2nc3ccccc3[nH]2)c1N` was 63.2%.

As for `Cc1ccc2[nH]c(=O)c3c(c2c1)OC(N)=C(C#N)C31c2cc(Br)ccc2-c2ccc(Br)cc21`, the growth was 55.4%. The value for `COc1ccc(-c2cc(-c3cccc4ccccc34)n3c(n2)nc2ccccc23)cc1` was 52.4%. In the case of `CCn1c(=O)n(C)c2c(=O)n(C)c(=O)n(C)c21`, the growth was 103%. On to `Cn1cc(-c2cc3ncnc(Nc4ccc(CC(=O)Nc5cc(C(C)(C)C)nn5C)cc4)c3s2)cn1`, for which the growth was 33.8%.

Turning to `COCCCNc1nc(NC(=O)c2ccc(F)cc2C)cc(-c2cccnc2)n1`, the growth was 111%. The value for `CN1CCN(Cc2ccc(NC(=O)c3cncc(C#Cc4cnc5ccc(OCC6COC6)nn45)c3)cc2C(F)(F)F)CC1` was -60.7% (active). Take `OCCN1CCN(c2nc(Nc3ccc(-c4nc5ccccc5[nH]4)cc3)c3cn[nH]c3n2)CC1`: the growth was -82.3% (active).

Turning to `CCOC(=O)/C=c1\sc2n(c1=O)C1C(NN=2)N(CC)C(=O)N1CC` (stereo not given), the growth is 48.4%. The value for `Cc1nc2scc(-c3ccc(Cl)cc3)n2c(=O)c1CCN1CCOCC1` was 112%; that for `CCCCNC(=O)NS(=O)(=O)c1ccc(N2N=C(c3cc(C)ccc3C)CC2c2cc(OC)c(OC)c(OC)c2)cc1` (stereo not given) was 24.4%.

For the compound `COc1ccc2c(c1)c(C(=O)c1nc(-c3cn(C)c4ccccc34)no1)cn2C`, the growth was 108%. The value for `NC1=CC(=O)c2ccccc2C1=O` was 96.2%; that for `CCOC(=O)CC1C(COC(=O)NC)OC(n2cnc3c(NC(=O)Nc4ccccc4)ncnc32)C1O[Si](C)(C)C(C)(C)C` (stereo not given) was 61.9%.

Turning to `CCCCCCCCCCCCCCCC1=NCCN1`, the growth is -32.9% (active).

For the compound `O=C1Nc2ccc(Br)cc2C1=O`, the growth is 109%.

For the compound `Cc1nn(C)c2ncnc(N/N=C/c3cccc(O)c3O)c12`, the growth was -11% (active). The value for `CCC(=O)Oc1ccc2ccccc2c1` was 96.8%; that for `COc1cc(-c2csc(NC(=O)Nc3cc(Cl)cc(Cl)c3)n2)cc(OC)c1OC` was -6.75% (active).

Regarding `CC1=C(NCCN2CCCC2)C(=O)c2c(OCc3ccc(C(F)(F)F)cc3)cccc2C1=O`, the growth was 82.2%. The value for `CC1Cc2c(N(C)C)ncnc2N(C)c2ccc(O)cc21` (stereo not given) was 79.4%.

In the case of `Nc1cc(-c2c[nH]c3ccc(Br)cc23)nc2cc(-c3c[nH]c4ccc(Br)cc34)nn12`, the growth was -4.03% (active). The value for `Cc1ccc(-c2nc([P+](c3ccccc3)(c3ccccc3)c3ccccc3)c(N3CCOCC3)o2)cc1` was -27.6% (active); that for `Cc1nc(Sc2nc3ccc([N+](=O)[O-])cc3s2)sc1C` was 6.67% (active); that for `Cc1cc(C)c(N2C(=O)CC(Nc3ccc(Cl)cc3Cl)C2=O)c(C)c1` (stereo not given) was 96.1%.

Regarding `c1csc(-c2nc(-c3cc4ccccc4c(N4CCOCC4)n3)cs2)c1`, the growth is 5.77% (active). In the case of `[Cl][Ru].c1ccc(-c2cc(-c3ccccn3)nc(-c3ccccn3)c2)cc1.c1ccc(-c2ccnc3c2ccc2c(-c4ccccc4)ccnc23)cc1`, the growth was -66.3% (active).

On to `OC(Cc1cc(CC(O)(C(F)(F)F)C(F)(F)F)nc(CC(O)(C(F)(F)F)C(F)(F)F)c1)(C(F)(F)F)C(F)(F)F`, for which the growth was -37% (active). On to `CCCCCCCCC/C(=N\NC(=O)c1ccncc1)c1ccc(O)c(O)c1O`, for which the growth is 18.5%.

In the case of `COC(=O)c1ccc2c(c1)[n+](=O)c(C(C)=O)c(C(F)(F)F)n2[O-]`, the growth was -83.7% (active).

For the compound `CCn1cnc2c1c(=O)[nH]c(=O)n2CC1CCC(CNS(=O)(=O)c2ccc(OC3CCOCC3)c(F)c2)CC1` (stereo not given), the growth was 30.5%.

As to `CC(=O)n1nc(C(=O)OC(C)C)c2cc(C)c(C)cc21`, the growth is 92.9%. The value for `N=C(N)c1ccc(-c2ccc(-c3ccccc3)o2)nc1` was 59.9%; that for `CCc1ccc(Oc2cn[nH]c2-c2ccc(OCCc3ccc(F)cc3)cc2O)cc1` was 105%; that for `BrC/C=C/C[P+](c1ccccc1)(c1ccccc1)c1ccccc1` was 3.78% (active). Turning to `CC(C)c1ccc(NCc2cn(-c3ccc(C(=O)O)cc3)nc2-c2cc(C(F)(F)F)cc(C(F)(F)F)c2)cc1`, the growth is 102%. The value for `O=C(c1ccccc1)N(CCc1ccc(Cl)cc1)C(=S)N(C(=O)c1ccccc1)c1ccccc1` was 36%. The value for `Cc1cc2nc(C(Cl)Cl)nc(-c3ccccc3)n2n1` was -20.7% (active).
